Measurements: ChEMBL document CHEMBL4513216, “Probing the Open Global Health Chemical Diversity Library for Multistage-Active Starting Points for Next-Generation Antimalarials” (ACS Infect Dis, 2020)
About 2,700 (4%) of roughly 68,000 compounds showed an effect of 50% or more. The sample as a whole holds a higher share of strong results than the screen did.

system: Plasmodium berghei; assay: Screen against P. berghei liver stage (PbLuc), transformed with Luciferase, at 2uM; format: functional, HepG2; settings: tested at 2 uM

SMILES | INHIBITION [%]
CCOc1cc(NC(=O)N(C)Cc2ncnn2C)ccc1C | 31.51
Cn1cc(-c2nc(CN3CCN(CCO)CC3)cs2)cn1 | 53.03
Cc1[nH]/c(=N\C(=O)c2csc(NC3CCCC3)n2)sc1C | 34.93
COCCn1ccc(=O)c(OCC(=O)Nc2ccc(OC)c(Cl)c2)c1C | 30.58
Brc1ccc(NCCCOC2CCOCC2)nc1 | -11.28
COc1cccc2c(=O)n(C3CCNCC3)cnc12 | 24.6
CNc1nc(C(=O)N2CCCn3nc(C(=O)N4CCCC4)cc3C2)cs1 | -38.39
CC(C)C(CCO)NC(=O)Nc1ccc(-c2csnn2)cc1 (stereo not given) | 12.78
O=C([C@@H]1CCCO1)N1CCOCC2(CCN(Cc3cccnc3)C2)C1 (stereo not given in full) | -31.3
COCCN1CCCn2cnc(CNC(=O)N(C)C)c2C1 | 2.33
Cc1nccn1C1CCCN(C(=O)c2ccnc(-n3ccnc3)c2)C1 (stereo not given) | -13.24
CCc1nc(CC(=O)N2CCC(C(=O)N3CCCC3)CC2)cs1 | -30.23
Cc1nc(CCN(C)C(=O)CN2CCCCCC2)no1 | 51.9
CN(C)CCNC(=O)CC1CCN(c2cccnn2)CC1 | -36.94
CCC(O)CN1CCN(C(=O)c2ccn(-c3ccccc3)n2)CC1 (stereo not given) | 14.97
CCCS(=O)(=O)NCC(O)c1c(Cl)cccc1Cl (stereo not given) | -35.21
CCCc1nc(CN2CCCC2c2cnn(C)c2)cs1 (stereo not given) | 58.52
CC(=O)Nc1ccc(C(=O)NCCCn2cccc2)cc1 | 30.58
Cc1ccc([C@@H]2CN(C(=O)c3cc(C)no3)C[C@H]2NC(=O)C2CC2)cc1 | 0.94
CN1CCOC[C@H]1c1nc(-c2cccnc2)c[nH]1 | 5.77
Cc1csc2c(=O)n3c(nc12)CCN(C(=O)c1ccnn1C)CC3 | 19.07
Cc1nnc(N2CCOC(Cn3cccn3)C2)c(C#N)c1C (stereo not given) | 8.7
Cc1cc(C(C)(O)CNC(=O)C2(C)CCCC2)c(C)o1 (stereo not given) | 65.92
Cc1csc2c(=O)n(CCN3CCNCC3)cnc12 | 23.68
COc1cccc(CC(=O)N2CC[C@@H](OC)[C@@H]2Cc2cccnc2)c1 | 8.18
O=C1N(c2ccsc2)CCC12CCCN(CC1CC1)C2 (stereo not given) | 7.77
COc1cc(COCC2CCN(Cc3cccnc3)CC2)cc(OC)c1 | 20.76

SMILES | INHIBITION [%]
COC1CC2(CCN(Cc3nccn3C)CC2)C1 | 52.66
COCCCN1CCN([C@@H]2c3ccccc3C3(CCNCC3)[C@H]2O)CC1 | -13.79
O=C(N[C@]12CC1CN(C(=O)c1ccco1)C2)c1ccoc1 (stereo not given in full) | 14.47
Cc1cnc(NC2CCc3c(ccc(=O)n3C)C2)nc1 (stereo not given) | 58.93
CC(C)c1nn(C)c(Cl)c1CNCc1ccc2c(c1)OCO2 | 35.65
CCN1C[C@@H]2CN(C(=O)c3cccn3C)C[C@@H]2C1=O | 17.05
CC1(C)[C@@H]2CC=C(CN3CCCn4nc(C(=O)NCCO)cc4C3)[C@H]1C2 | 53.17
CCOc1ccc(Br)cc1-c1cc(N)[nH]n1 | 9.66
CNC(=O)c1ccc(NC(=O)NC(C)c2cc(C)oc2C)cc1 (stereo not given) | 50.59
COCCNC(=O)C1(c2ccccc2C)CCOCC1 | -88.54
Cc1ccc(CN2CCn3c(C(=O)N(C)C)cnc3C2)cc1 | 7.77
Cn1cc(CN2C[C@@H]3COC[C@]3(CNC(=O)c3ccccc3)C2)cn1 | 23.43
Cc1cnc(Nc2cccc(C3CCCN3Cc3cn(C)nc3C)n2)s1 (stereo not given) | -15.38
O=C(N[C@@H]1CN(Cc2ccoc2)C[C@@H]2CCCO[C@@H]21)C1CCC1 | -8.62
O=C(NCc1ccco1)C1CCCN1Cc1nc(-c2ccco2)no1 (stereo not given) | -43.47
O=C(c1cccnc1N1CCCCC1)N1CCCC(n2ccnc2)C1 (stereo not given) | 3.33
COc1ccnc(N2CCN(CC(=O)N3CCOCC3)CC2)n1 | -2.9
Cc1nc(CNCC2CNc3ccnn3C2)cs1 (stereo not given) | 0.05
CCc1cnc(CN(C(C)=O)C2CCN(CCc3ccccc3)C2)o1 (stereo not given) | 51.94
CN(CCc1ccccn1)C(=O)C1Cc2ccccc2CN1C (stereo not given) | 31.78
CC(=O)N1CCC(c2nccnc2-c2ccc(F)cc2)CC1 | 33.77
Cc1cnn(CCNCc2nc(-c3ccccn3)no2)c1 | 13.36
CCc1ccc(CN2CCc3[nH]nc(C(=O)N4CCNC(=O)C4)c3C2)o1 | -15.83
Cc1noc(C)c1-c1cnc(CC2CCN(C(=O)c3cc[nH]n3)C2)cn1 (stereo not given) | -26.24
CCOc1cc(CN(C)CCC#N)ccc1OC(F)F | 14.17
O=C(Nc1cnccn1)[C@@H]1COC[C@H]2CN(C3CCCC3)C[C@H]21 | -31.17
Cc1cccc(C(=O)N2CCCC(c3noc(C)n3)C2)n1 (stereo not given) | -11.71

SMILES | INHIBITION [%]
c1csc(-c2noc(C3CNC3)n2)c1 | 5.98
O=c1[nH]c(NCCCO)nc2c1C1(CCCC1)Cc1ccccc1-2 | 43.82
CCOc1cccc2c1OCC(=O)N(c1ccc3c(c1)OCCO3)C2 | 67.29
CCc1nc(N2CCN(c3ncccn3)CC2)c2cnn(C)c2n1 | 51.48
COC1(CNC(=O)c2ccoc2)CCSC1 (stereo not given) | 28.5
CCOc1ccc(S(=O)(=O)NCCc2ccc(N(C)C)cc2)cc1F | 21
c1cncc(COCC2CN(Cc3cccnc3)Cc3ccnn3C2)c1 (stereo not given) | 56.78
COCCn1ccnc1C1CCCN(C(=O)CSc2nnc(C)o2)C1 (stereo not given) | -7.17
CCc1sc(C(=O)Nc2cnn(CC(N)=O)c2)cc1C | 2.51
Cc1cnc(C)c(N2CCCC(CO)(Cc3cccc(Cl)c3)C2)n1 (stereo not given) | 8.14
O=C(O)c1ccccc1-c1ccc(CN2CC(c3ccncn3)C2)o1 | -44.74
O=c1c2cnc(N3CCCCC3)nc2ccn1Cc1ccco1 | -77.67
CCOCCOC(C)C(=O)Nc1ccc2ccn(CCN(C)C)c2c1 (stereo not given) | 27.32
CNC(=O)CN1CCOCC12CCN(C(=O)c1ccccc1)CC2 | -41.11
Cc1cc(C(F)(F)F)nc(CNc2cc(C)nc3cc(C)nn23)n1 | -15.4
O=C(Nc1cnn(COc2ccc(F)cc2Cl)c1)C1CC1 | 25.24
Cc1noc(CCCC(=O)Nc2cc(C(F)(F)F)c[nH]c2=O)n1 | -30.49
O=C1CCC2(CCC(NC3CCOC3)CC2)N1Cc1ccccc1 (stereo not given) | 35.34
CCNC(=O)C1(CC2CC(c3ccccc3OC)=NO2)CCOCC1 (stereo not given) | -2.93
COCCN1CCC(CNC(=O)C2(c3ccccc3)CCC2)C1 (stereo not given) | -1.02
Cc1nn(C)c(C)c1C1COCCN1C(=O)c1cc(F)ccc1F (stereo not given) | 21.52
CC(C)n1ccnc1CN1CCOC(C)(C(=O)N2CCOCC2)C1 (stereo not given) | 13.58
CCn1c(CC2CCN(C(=O)c3cc(C(C)C)nn3C)CC2)n[nH]c1=O | 32.26
CCn1c(CN2CCCC2)nnc1C1CCN(Cc2ccncc2)CC1 | 54.41
CCN1C(=O)C(c2ccccc2)CC12CCN(Cc1cccnc1)CC2 (stereo not given) | 52.36
CS(=O)(=O)c1cc(Cl)cnc1C1CCN(C(=O)C2CC2)CC1 | -14.56
CNc1nc(CNC(=O)Nc2cccc(Cl)c2Cl)cs1 | 61.09

SMILES | INHIBITION [%]
CSc1ccc(C(C)NC(=O)c2cc(C)on2)cc1 (stereo not given) | -121.09
CC(NC(=O)c1cc(-c2cccc(Cl)c2)no1)C(=O)N1CCCC1 (stereo not given) | 24.29
O=C(c1cc(F)cc(F)c1)N1C[C@H]2CNC[C@H]2C1 | 51.81
Cc1cc(N(C)C)nc(N2CCn3c(nnc3C(C)C)C2)n1 | -6.64
COCc1nc(C(=O)N2CCCC2c2c(C)nn(C)c2C)cs1 (stereo not given) | 5.1
Cc1ccc2c(c1)c(CNC(=O)C1CCCN(CC(N)=O)C1)nn2C (stereo not given) | -1.87
CNC(=O)c1ccccc1NCc1ncnn1C | 54.03
CCN1C[C@H]2CCN(C(=O)NC)CC[C@H]2S1(=O)=O | -11.73
Fc1cnc(N2C[C@@H]3C[C@@H](c4nc(C5CC5)cs4)O[C@@H]3C2)nc1 | 3.53
CC(C)(C)c1nc(CN2CCCC(Cn3cncn3)C2)cs1 (stereo not given) | 80.49
COCc1ccc(C(=O)N2CCOCC2c2ccc(C)o2)cc1 (stereo not given) | 62.13
Cc1ccc(N(CC(=O)c2ccc(Br)cc2)C2=NCCCCC2)cc1 | -13.56
Cc1cc(CN(C)C(=O)NC2CCN(Cc3ccccn3)CC2)no1 | -7.82
Cc1ccc(-c2nc(C3CCN(C(=O)c4ccnn4C)CC3)no2)cn1 | 10.65
COCCN(C)C(=O)Cn1cccc(OC)c1=O | -14.84
c1cnc(NCCCOC2CCOCC2)nc1 | 74.34
Cc1cccc(C(=O)N2CC(=O)N(c3ccccc3Cl)CC2C)n1 (stereo not given) | 6.75
Cc1cc2c(=O)n3c(nc2s1)CCN(C(=O)c1nn(C)cc1Cl)CC3 | 26.56
CN1[C@H](Cn2cncn2)C[C@@H]2CN(Cc3cccc(C#N)c3)CC[C@@H]21 | 12.3
Cc1cc(C(=O)N2CCc3nc(N4CCCC4)nc(C)c3CC2)c(C)o1 | 22.96
Nc1nc2c(c(NCc3nccs3)n1)CCN(CC1CCCC1)CC2 | -1.29
CN(Cc1cc2n(n1)CCN(C(=O)[C@H]1CCCO1)C2)Cc1nccs1 | 24.08
COc1ccnc(N2CCN(C(=O)c3csnn3)CC2)n1 | 36.66
CN(C)CC(=O)N1CCN(c2cc(N3CCCC3CO)ncn2)CC1 (stereo not given) | -23.06
